In PubChem BioAssay AID652048 (National Center for Advancing Translational Sciences (NCATS), 2013):
Where “and” joins values, the source holds several entries; their conditions need not be identical. Identical values can stand only once. The whole screen tested about 410,000 compounds, of which about 2,400 (0.59%) were called active. Cut-off read from the data, not from the text of the source: active = max activation above about 30%; inactive = the rest. Only a selection was taken, and actives are over-represented in it overall. Where a structure was tested more than once in an assay, its records may differ in their call.

Target: D(3) dopamine receptor (Homo sapiens) (UniProt P35462)
Experiment: qHTS of D3 Dopamine Receptor Agonist: qHTS; note: 0% is about no effect
Conditions: D3R DiscoveRx beta-arrestin cells, luminescence, 90 min; stronger effect = higher value
Method in brief: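 Agonist-mode cell screen: cells plated at 1500/well and incubated overnight at 37 °C, then exposed to library compounds for 90 min at 37 °C. Detection reagent was added for 30–60 min at room temperature, and luminescence was read.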

D(3) dopamine receptor (Homo sapiens), sequence (P35462 whole entry, looked up): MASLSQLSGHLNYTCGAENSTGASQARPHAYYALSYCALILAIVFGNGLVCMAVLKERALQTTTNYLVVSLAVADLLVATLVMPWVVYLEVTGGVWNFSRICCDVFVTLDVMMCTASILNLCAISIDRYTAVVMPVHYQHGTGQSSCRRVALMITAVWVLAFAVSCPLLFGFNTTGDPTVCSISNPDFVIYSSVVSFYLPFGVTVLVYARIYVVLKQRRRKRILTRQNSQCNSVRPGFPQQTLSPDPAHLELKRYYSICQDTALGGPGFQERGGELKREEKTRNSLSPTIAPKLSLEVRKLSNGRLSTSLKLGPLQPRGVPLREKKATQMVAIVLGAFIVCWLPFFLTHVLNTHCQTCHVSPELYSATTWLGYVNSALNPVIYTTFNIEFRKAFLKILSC

| SMILES | max activation |
| --- | --- |
| Cc1cc(C)cc(C(=O)NCC(=O)OCC(=O)N2CCCCC2)c1 | -0.844% (inactive) |
| COc1cc(NS(=O)(=O)c2ccc3c(c2)OCC(C(=O)N2CCCC2)O3)cc(OC)c1 (centres undefined) | 19.5% (inactive) |
| CCn1c(C)c(C)c2cc(C(=O)N3CCN(c4cccc(C)c4C)CC3)ccc21 | 5.02% (inactive) and 95.9% (active) |
| Cc1c(NS(=O)(=O)c2cccc(C(=O)Nc3ccc(SC(F)F)cc3)c2)c(=O)n(-c2ccccc2)n1C | 33.5% (active) |
| COCOc1cc(O)c(C(=O)/C=C/c2ccc(OCOC)c(OCOC)c2)c(OCOC)c1 | 32% (active) |
| CC(=O)N1CCN(c2ccccc2NC(=S)NC(=O)c2cc3ccccc3o2)CC1 | -3.88% (inactive) |
| NNc1nnc(NN)c2ccccc12 | -0.65% (inactive) |
| Cc1cccc(C(=O)OCC(=O)Nc2sccc2C(N)=O)c1C | 3.92% (inactive) |
| COc1cc(CNCCSc2nnnn2C)ccc1OCc1ccc(Cl)cc1Cl | -19% (inactive) |
| CCC(C)c1ccc(O)c(/C=N/O)c1 (centres undefined) | -1.03% (inactive) |
| CCc1ccc(S(=O)(=O)c2nnn3c2nc(N2CCN(CC)CC2)c2sccc23)cc1 | 5.12% (inactive) |
| COc1ccccc1N1CCN(c2ncnc3onc(-c4ccc(F)cc4)c23)CC1 | -8.86% (inactive) |
| Cc1cc2nc(-c3ccc(NC(=O)c4cccnc4)cc3)oc2cc1C | 32.8% (active) |
| Cc1cccc(NC(=O)c2nc[nH]c2C(=O)NCC(=O)OCc2ccccc2)c1 | 74.4% (active) |
| Cc1c(C(=O)OC(C)C)sc(NC(=O)c2cccnc2)c1C#N | -1.22% (inactive) |
| Cc1ccc(OCCSc2nc(C)c(Cc3ccccc3)c(=O)[nH]2)cc1 | 4.35% (inactive) |
| CCn1cc(C(=O)NCCc2ccccc2)c(=O)c2cc(S(=O)(=O)N3CCCCCC3)ccc21 | -2.07% (inactive) |
| C=O | 7.37% (inactive) |
| COc1ccc(-c2nc3cc(C)ccn3c2NC2CCCCC2)cc1SC1CCCCC1 | 18.2% (inactive) |
| COc1cc(C(=O)NCC(=O)N2CC=C(c3ccccc3)CC2)cc(OC)c1OC | -3.75% (inactive) |
| CCOc1ccccc1CNC(=O)c1ccc(-n2c(C)cc3c2CCC(C)C3)cc1 (centres undefined) | -10.9% (inactive) |

| SMILES | max activation |
| --- | --- |
| CCC(=O)N1CCC(C(N)=O)(N2CCCCC2)CC1 | 1.17% (inactive) |
| Cc1nnc(C(=O)NC(C)(C)c2nc(C(=O)NCc3ccc(F)cc3)c(O)c(=O)n2C)o1 | 4.42% (inactive) |
| CCCOc1ccc(NC(=O)CC2C(=O)N(c3ccccc3)C(=O)N2Cc2ccco2)cc1 (centres undefined) | 8.76% (inactive) |
| Cc1ccc(-n2c(SCC(=O)Nc3ncc(Cl)cc3Cl)nc3ccccc32)cc1 | 39.8% (active) |
| COc1ccc(NC(C)=O)cc1NC(=O)CN1CCN(c2ccc(F)cc2)CC1 | 3.91% (inactive) |
| Cc1cccc(N2CCN(C(=O)CCn3c(=O)c4cccn4c4cccnc43)CC2C)c1 (centres undefined) | 14.9% (inactive) |
| Cc1ccc(S(=O)(=O)c2nnn3c2nc(N2CCN(c4ccccc4F)CC2)c2cc(Cl)ccc23)cc1C | 4.43% (inactive) |
| CCN(CCCNC(=O)c1c(C)oc2ncn(CC(C)C)c(=O)c12)Cc1ccccc1 | -16.4% (inactive) |
| COc1ccc(-c2nc3n(c2Br)CCC3)cc1 | 8% (inactive) |
| CC(C)(C)C1C/C(=C/c2ccco2)C(=O)/C(=C/c2ccco2)C1 (centres undefined) | -7.15% (inactive) |
| COc1ccc(CCNC(=O)COc2cc(C)cc3oc(=O)c(C)c(C)c23)cc1OC | 42.4% (active) |
| Cc1ccc(C(=O)Nc2cc3c(cc2N2CCCC2)n(C)c(=O)c(=O)n3C)cc1 | -5.76% (inactive) |
| COc1ccc(N(Cc2ccc(N(C)C)cc2)C(=O)c2ccc(S(C)(=O)=O)cc2)cc1 | -1.61% (inactive) |
| Cc1ccc(Cl)cc1N1CCN(C(=O)c2cccn3c(=O)c4cc(Cl)ccc4nc23)CC1 | 1.63% (inactive) |
| Cc1ccc(-c2nnc(CN3CCN(C)CC3)o2)cc1 | -9.28% (inactive) |
| COc1ccc(N2CCN(C(=O)CCSCc3ccccc3F)CC2)cc1 | 1.03% (inactive) |
| C[C@H](NC(=O)c1nc[nH]c1C(=O)NCC(=O)OC(C)(C)C)C(=O)OCc1ccccc1 | 48.3% (active) |
| Cc1nn2c(=O)cc(COC(=O)CNC(=O)c3ccc(F)cc3)nc2s1 | -2.47% (inactive) |
| COc1ccc(N)cc1NC(=O)CN1CCOCC1 | 3.16% (inactive) |
| Cc1cc(C)cc(NC(=O)N(C)Cc2ccccc2)c1 | -3.6% (inactive) |
| CCCCn1nc(C(=O)OCC(=O)Nc2sccc2C(N)=O)c2ccccc2c1=O | 39.2% (active) |

| SMILES | max activation |
| --- | --- |
| COc1cc(C(=O)N2CCOCC2)cc(OC)c1OC | 4.3% (inactive) and 9.01% (inactive) |
| CN(C)CCCSc1ccccc1NC(=O)/C=C/c1ccccc1 | -15.8% (inactive) |
| CC(C)(C)OC(=O)N1CCN(C(=O)c2[nH]c(C(F)(F)F)nc2-c2ccccc2)CC1 | -1.11% (inactive) |
| O=S(=O)(c1ccc(OCC(O)CN2CCN(c3ccccc3Cl)CC2)cc1)N1CCOCC1 (centres undefined) | 7.66% (inactive) |
| CCN1CCN(C(=O)N[C@@H](C(=O)N[C@@H]2C(=O)N3[C@@H]2SC(C)(C)[C@H]3C(=O)O)c2ccccc2)C(=O)C1=O | -1.19% (inactive) |
| CCC1CN(S(=O)(=O)c2cc(-c3cc(C)no3)ccc2C)c2cc(C)ccc2O1 (centres undefined) | -8.75% (inactive) |
| Cc1cccc(OCC(O)CN2CCN(CCN3C(=O)c4cccc5cccc(c45)C3=O)CC2)c1C (centres undefined) | -7.59% (inactive) |
| COc1ccccc1C(=O)N1CCNC(=O)C1CC(=O)Nc1ccc(Cl)cc1 (centres undefined) | 4.77% (inactive) |
| c1ccc2cc(C3=NCCN3)ccc2c1 | -15.2% (inactive) |
| N#CC(C(=O)c1ccc(S(=O)(=O)N2CCCCCC2)cc1)c1nc2ccccc2[nH]1 (centres undefined) | 24% (inactive) |
| Cc1c(OC(C)C(=O)NCC2CCC(C(=O)O)CC2)ccc2c1oc(=O)c1ccccc12 (centres undefined) | -0.808% (inactive) |
| CCCC(=O)Nc1ccc(NC(=O)c2sc3ccccc3c2Cl)cc1 | -7.19% (inactive) |
| NC(=O)c1ncn([C@@H]2O[C@H](CNCc3cnc(N4CCOCC4)s3)[C@@H](O)[C@H]2O)n1 | 0% (inactive) |
| CS(=O)(=O)NC(=O)CCC/C=C\C[C@H]1C(=O)C[C@@H](O)[C@@H]1/C=C/[C@H](O)COc1ccccc1 | -14.2% (inactive) |
| Cc1c(CC(=O)N2CCN(C(=O)C3COc4ccccc4O3)CC2)c(=O)oc2c(O)c(O)ccc12 (centres undefined) | 40.6% (active) |
| COc1ccc(CCNC(=O)CCCn2c(=O)c3ccccc3n(Cc3ccc(C)cc3)c2=O)cc1OC | -1.49% (inactive) |
| COc1ccc(CNC(=O)C(C)NCc2ccccc2Cl)cc1 (centres undefined) | -7.27% (inactive) |
| CSc1ncnc2c1ncn2CCCNCc1ccco1 | -2.72% (inactive) |
| Brc1cccc(-c2nnn3c2nc(NC2CCCCC2)c2ccccc23)c1 | -2.96% (inactive) |
| CCc1ccc(CNCc2c(C(=O)O)n(Cc3ccc(F)cc3Cl)c3cc(OC)ccc23)cc1 | -22.5% (inactive) |
| Cc1ccc2nc(CN3CCN(S(=O)(=O)c4ccc(C)c(C)c4)CC3)oc2c1 | -11.8% (inactive) |

| SMILES | max activation |
| --- | --- |
| NS(=O)(=O)c1ccc(NC(=O)/C=C/c2ccccc2Cl)cc1 | 2.71% (inactive) |
| C=CCc1ccc(OCC(O)CN2CCN(Cc3ccccc3)CC2)c(OC)c1 (centres undefined) | -9.27% (inactive) |
| COC(=O)C1[C@H]2SC(C)(C)C(C(=O)OC)N2C(=O)N1Cc1nc2ccccc2s1 (some centres undefined) | 37.5% (active) |
| COc1ccc(-c2cn3c(n2)sc2cc(C(=O)Nc4ccc(F)cc4)ccc23)cc1 | 13.3% (inactive) |
| Cc1oc2c(C)c3oc(=O)c(CC(=O)N[C@@H](CC(C)C)C(=O)N[C@@H](Cc4ccccc4)C(=O)O)c(C)c3cc2c1C | 11.4% (inactive) |
| COc1ccc(-c2nc3c(s2)CCc2onc(-c4ccc(OC)cc4)c2-3)cc1 | 5.32% (inactive) |
| COc1ccc2sc(-c3ccc(N(C)C)cc3)c(C#CCO)c2c1 | 38.4% (active) |
| CCOC(=O)c1c(-c2ccc(OC)cc2)oc2ccc(OCc3ccc(C(=O)OC)cc3)cc12 | 9.24% (inactive) |
| CCc1cc2c(N3CCN(c4nnc(CC)s4)CC3)ncnc2s1 | 13.8% (inactive) |
| Cn1c(=O)sc2cc(NS(=O)(=O)c3ccc(C(C)(C)C)cc3)ccc21 | -11% (inactive) |
| CNCC(O)c1ccc(O)c(O)c1 (centres undefined) | 137% (active) |
| CN(C)CCc1c[nH]c2ccc(Cn3cncn3)cc12 | -8.71% (inactive) |
| O=C(CCCCn1c(=O)c2ccccc2n(CC(=O)Nc2cccc(C(F)(F)F)c2)c1=O)NCc1ccc2c(c1)OCO2 | 6.91% (inactive) |
| Nc1ccccc1SC(C[N+](=O)[O-])c1ccccc1 (centres undefined) | 0.396% (inactive) |
| Cc1cc(NS(=O)(=O)c2ccc(NC(=O)c3ccccc3C)cc2)nc(C)n1 | 0.492% (inactive) |
| NC(=O)C1CCN(C(=O)COc2ccc3c4c(c(=O)oc3c2)CCC4)CC1 | -9.64% (inactive) |
| O=C(NCCN1C(=O)S/C(=C\c2cccnc2)C1=O)c1ccc(S(=O)(=O)N2CCCC2)cc1 | 31.1% (active) |
| CC(=O)O[C@H]1CC[C@@]2(C)C(=CC[C@@H]3[C@@H]2CC[C@]2(C)C(c4cccnc4)=CC[C@@H]32)C1 | 6.91% (inactive) |
| Cc1noc(C)c1C(=O)Nc1ccccn1 | 31.1% (active) |
| S=c1[nH]nc(-c2cccs2)n1/N=C/c1cn(-c2ccccc2)nc1-c1ccc(Cl)cc1 | 44.2% (active) |
| COc1ccccc1NC(=O)c1sc2nc(C)c(C(=O)Nc3ccc(Cl)cc3)c(-c3ccc(Br)cc3)c2c1N | -10.3% (inactive) |
